Structures are written as SMILES. Several values for one entry are separate records, joined by “and”; a condition that tells them apart may be missing. Identical values can stand only once. Unmarked numbers belong to inactive results. Results filed as inconclusive are left out. Activity calls are given as the source filed them. Calls come from the whole dose curve; as a rule, active = well fitted curve in the direction sought with a large enough effect in the repeat runs; inconclusive = weak or mixed curves; inactive = no such curve, though single readings can be large; an effect the other way counts as inactive or inconclusive.

From PubChem BioAssay (Tox21) come the findings set out here.

The nature of assay [1]: qHTS RealTime-Glo MT Cell Viability Assay in HEK293 cells - 0 hour (AID 1224880). Note: top concentration of the series differs between compounds; nearly all actives have a fitted effect of over 45% in size. In outline: (§1)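 HEK293 cells mixed with RealTime-Glo reagents (NanoLuc plus cell-permeant prosubstrate) at 600 cells/well, preincubated 5 h at 37 C/5% CO2, then given 23 nL compound in DMSO. Nonlytic luminescence from viable cells was read at 0, 8, 16, 24, 32 and 40 h.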
On the technique in general: qHTS replaces the single test concentration by a dilution series.

The nature of assay [2]: A CellTox Green Cytotoxicity Assay to monitor cytotoxicity in HEK293 cells - 32 hour (AID 1224881). Note: nearly all actives have a fitted effect of over 40% in size. Note: potency is the fitted concentration of half-maximal effect. In outline:
(§2)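 HEK293 cells premixed with CellTox Green dye were seeded at 600 cells/well and left 5 h at 37 C/5% CO2 before pin transfer of 23 nL compound in DMSO. Fluorescence from dye bound to dead-cell DNA was read during 40 h treatment.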

Assay [3] is described as follows: A CellTox Green Cytotoxicity Assay to monitor cytotoxicity in HepG2 cells - 0 hour (AID 1224882). Note: nearly all actives have a fitted effect of over 35% in size. In outline:
(§3)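 HepG2 cells were seeded together with the CellTox Green dye at 600 cells/well, left 5 h at 37 C/5% CO2, then given compounds in DMSO. Fluorescence from dye bound to dead-cell DNA was read repeatedly over 40 h of treatment at 37 C.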

Assay [4] is described as follows: A CellTox Green Cytotoxicity Assay to monitor cytotoxicity in HepG2 cells - 32 hour (AID 1224883). Note: nearly all actives have a fitted effect of over 50% in size. Note: potency is the fitted concentration of half-maximal effect. In outline: as §3
A short description of assay [5]: A CellTox Green Cytotoxicity Assay to monitor cytotoxicity in HEK293 cells - 8 hour (AID 1224884). Note: nearly all actives have a fitted effect of over 35% in size. In outline:
as §2

Assay [6] is described as follows: qHTS RealTime-Glo MT Cell Viability Assay in HepG2 cells - 16 hour (AID 1224885). Note: nearly all actives have a fitted effect of over 50% in size. In outline: (§4)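 HepG2 cells (600/well) were dispensed with RealTime-Glo reagents, incubated 5 h at 37 °C, then treated with compounds in DMSO for up to 40 h. Nonlytic NanoLuc luminescence reflecting viable cells was read at each stated time point.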
Assay [7] is described as follows: qHTS RealTime-Glo MT Cell Viability Assay in HEK293 cells - 24 hour (AID 1224886). Note: top concentration of the series differs between compounds; nearly all actives have a fitted effect of over 50% in size. In outline: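 HEK293 cells seeded with NanoLuc/prosubstrate reagent, rested 5 h at 37 C, then dosed and kept at 37 C up to 40 h. Nonlytic real-time luminescence from viable cells read at 0, 8, 16, 24, 32 and 40 h.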
A short description of assay [8]: qHTS RealTime-Glo MT Cell Viability Assay in HEK293 cells - 8 hour (AID 1224887). Note: top concentration of the series differs between compounds; nearly all actives have a fitted effect of over 50% in size. In outline: as §1
Assay [9] can be described thus: A CellTox Green Cytotoxicity Assay to monitor cytotoxicity in HEK293 cells - 16 hour (AID 1224888). Note: nearly all actives have a fitted effect of over 35% in size. In outline:
as §2

Assay [10] in a line: qHTS RealTime-Glo MT Cell Viability Assay in HepG2 cells - 0 hour (AID 1224889). Note: nearly all actives have a fitted effect of over 50% in size. Note: potency is the fitted concentration of half-maximal effect. In outline:
as §4

With `Brc1ccc(Oc2ccccc2)cc1`, the Potency result in [1], in assay [3], in [4], in [5], in assay [6] and in assay [7] was “inactive” throughout. Further, the Potency result in [8], in [9] and in [10] was “inactive” throughout. In addition, the Potency in assay [2] is 50.2 µM (active) and 21.9 µM (active).

On to `C=CCOC(C)=O`, for which the Potency entry in assay [1], in [2], in assay [3], in assay [4], in assay [5] and in assay [6] was “inactive” each time. For the same compound, the Potency entry in assay [7], in assay [8] and in assay [9] was “inactive” in each case. For the same compound, in assay [10], the Potency is 12.1 µM (active).

As for `CC(=O)C(C)(C)C`, the Potency entry in [1], in assay [2], in assay [3], in assay [4], in [5] and in assay [6] was “inactive” in each case. Moreover, the Potency entry in assay [7], in assay [8], in [9] and in assay [10] was “inactive” in each case.

As for `CC(=O)CCC(C)=O`, the Potency result in assay [1], in assay [2], in assay [3], in assay [4], in assay [5] and in [6] was “inactive” in each case. Also, the Potency result in [7], in assay [8], in assay [9] and in [10] was “inactive” throughout.

Take `CN(N=O)c1ccc([N+](=O)[O-])cc1`: the Potency entry in [1], in [2], in assay [3], in [5], in assay [6] and in assay [7] was “inactive” each time. Besides, the Potency result in assay [8], in [9] and in assay [10] was “inactive” throughout. Moreover, the Potency in assay [4] is 43.6 µM (active).

On to `C=CC(=O)OC`, for which the Potency entry in assay [1], in assay [2], in assay [3], in assay [4], in assay [5] and in assay [6] was “inactive” throughout. Besides, the Potency result in assay [7], in [8], in [9] and in assay [10] was “inactive” in each case.

For the compound `O=C(NC(=O)c1c(F)cccc1F)Nc1ccc(OC(F)(F)C(F)OC(F)(F)F)c(Cl)c1` (centres undefined), the Potency result in assay [1], in assay [2], in assay [3], in assay [4], in assay [5] and in [6] was “inactive” throughout. Further, the Potency result in assay [7], in assay [8], in assay [9] and in [10] was “inactive” each time.

In the case of `O=C(CBr)Nc1ccc(Cl)cc1C(=O)c1ccccc1F`, the Potency entry in assay [1], in assay [2], in assay [3], in [4], in [5] and in assay [6] was “inactive” throughout. The Potency result in assay [7], in assay [8], in [9] and in assay [10] was “inactive” throughout.

Turning to `COCCOCCO`, the Potency result in assay [1], in assay [2], in assay [3], in assay [4], in assay [5] and in assay [6] was “inactive” throughout. The Potency entry in assay [7], in [8], in assay [9] and in assay [10] was “inactive” throughout.

Take `O=C=Nc1ccc(Cl)cc1`: the Potency entry in [1], in assay [2], in assay [3], in [4], in [5] and in assay [6] was “inactive” throughout. The Potency entry in assay [7], in assay [8], in assay [9] and in [10] was “inactive” throughout.

On to `CC(C)(CCl)C(=O)Cl`, for which the Potency result in assay [1], in [2], in [3], in assay [4], in [5] and in assay [6] was “inactive” each time. The Potency result in [7], in [8], in assay [9] and in assay [10] was “inactive” throughout.

As to `CC(=O)NC1CCSC1=O` (centres undefined), the Potency entry in [1], in assay [2], in assay [3], in assay [4], in [5] and in [6] was “inactive” in each case. Also, the Potency result in [7], in [8], in assay [9] and in assay [10] was “inactive” throughout.

In the case of `Cc1ccc(N)cc1C`, the Potency entry in [1], in [2], in [3], in assay [4], in [5] and in assay [6] was “inactive” each time. Besides, the Potency entry in assay [7], in assay [8], in [9] and in assay [10] was “inactive” each time.

`O=C(O)COc1ccc(Cl)cc1`: the Potency entry in [1], in [2], in [3], in [4], in assay [5] and in assay [6] was “inactive” throughout. Besides, the Potency result in assay [7], in [8], in assay [9] and in assay [10] was “inactive” in each case.

Regarding `CCCCNP(N)(N)=S`, the Potency entry in assay [1], in [2], in assay [3], in assay [4], in [5] and in [6] was “inactive” each time. For the same compound, the Potency entry in assay [7], in assay [8], in [9] and in assay [10] was “inactive” in each case.

With `Cn1sc(Cl)cc1=O`, the Potency entry in assay [1], in assay [2], in [3], in assay [4], in assay [5] and in assay [6] was “inactive” in each case. The Potency entry in assay [7], in assay [8], in assay [9] and in assay [10] was “inactive” throughout.

Turning to `Cc1ccc(-c2c(Cl)nc(C#N)n2S(=O)(=O)N(C)C)cc1`, the Potency entry in assay [1], in assay [2], in [3], in [4], in assay [5] and in assay [6] was “inactive” each time. Moreover, the Potency entry in assay [7], in [8] and in assay [9] was “inactive” in each case.

For the compound `CNC(C)Cc1ccccc1OC` (centres undefined), the Potency result in [1], in assay [2], in assay [3], in assay [4], in assay [5] and in assay [6] was “inactive” throughout. Besides, the Potency result in assay [7], in assay [8], in assay [9] and in [10] was “inactive” in each case.

For the compound `Cc1c(F)c(F)c(COC(=O)C2C(/C=C(\Cl)C(F)(F)F)C2(C)C)c(F)c1F` (centres undefined), the Potency result in assay [1], in [2], in assay [3], in assay [4], in [5] and in assay [6] was “inactive” in each case. Moreover, the Potency entry in assay [7], in assay [8], in [9] and in assay [10] was “inactive” each time.

As to `CC(=O)[C@H]1CC[C@H]2[C@@H]3CC[C@H]4C[C@](C)(O)CC[C@]4(C)[C@H]3CC[C@]12C`, the Potency entry in assay [1], in [2], in assay [3], in [4], in assay [5] and in assay [6] was “inactive” each time. Also, the Potency entry in assay [7], in assay [8], in assay [9] and in [10] was “inactive” each time.

With `C[N+](C)(C)CCCl`, the Potency result in assay [1], in assay [2], in [3], in [4], in assay [5] and in assay [6] was “inactive” throughout. The Potency result in assay [7], in [8], in assay [9] and in assay [10] was “inactive” each time.

Turning to `CCOC(=O)COc1cc(-c2nn(C)c(OC(F)F)c2Cl)c(F)cc1Cl`, the Potency entry in assay [1], in assay [2], in [3], in assay [4], in assay [5] and in assay [6] was “inactive” in each case. The Potency entry in [7], in [8], in [9] and in assay [10] was “inactive” in each case.

On to `O=Cc1ccc2c(c1)OCO2`, for which the Potency entry in [1], in [2], in assay [3], in assay [4], in assay [5] and in [6] was “inactive” throughout. Further, the Potency result in assay [7], in [8], in assay [9] and in assay [10] was “inactive” each time.
